In all, about 300,000 compounds went through this assay and about 3,300 (1.1%) were called active. Roughly 6% stayed inconclusive and do not appear here. This is one part of a sample in which actives are shown more often than they occur.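 How the source made its calls: active means more than half of the replicate wells show a fall in the fluorescence ratio signal beyond about 16% (limit read from the data, passing the limit was not always enough); inconclusive means exactly half of the replicate wells pass the set limit; inactive means fewer than half of replicates pass the limit.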
Tested on: Ran GTPase (GTP-bound) - importin-beta complex
Assay: disruptors of Ran-importin-beta complex formation – biochemical, FRET, CFP-Ran, YFP-importin-beta, homogeneous, primary screen (AID 2216);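 further: 0% = DMSO wells and 100% = Ran loaded with GDP instead of GTP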
Settings: cell-free CFP-Ran/YFP-importin-beta FRET ratio; hits give high values; concentration not given here

inhibition, inactive:
CC(=O)NC(CC(=O)Nc1cccc(S(=O)(=O)N2CCCC2)c1)c1ccccc1 (centres undefined) 0.238%
COc1ccccc1N(C)S(=O)(=O)c1ccc(Cl)c(C(=O)Nc2ccncc2)c1 -1.81%
CCn1c2ccccc2c2cc(NC(=O)COC(=O)c3ccccc3Br)ccc21 -2.01%
Cc1onc(-c2c(F)cccc2Cl)c1C(=O)N(C)CC(=O)Nc1cccc(F)c1 0.755%
CC(=O)c1ccc(NC(=O)CSC(=S)N2CCCC2)cc1 -0.968%
Cc1ccc(C(=O)NNC(=O)c2ccncc2)cc1S(=O)(=O)N1CCCCC1 -4.29%
O=C(NNC(=O)c1cccnc1)Nc1ccccc1 -0.622%
COc1cc(C(=O)N(C)Cc2cccc(OC)c2OC)ccc1OCC(=O)Nc1cccc(C(F)(F)F)c1 -1%
N#C/C(=C/c1ccc(-c2ccccc2[N+](=O)[O-])o1)C(=O)NCCN1CCCCC1 0.797%
COc1ccc(CCC(=O)c2ccc(OC)cc2)cc1 0.925%
CC1CC(C)CN(S(=O)(=O)c2cccc3nonc23)C1 (centres undefined) 2.14%
Cn1c(NC(=O)c2ccccc2)nc2ccccc21 5.33%
N#CCN(C(=O)COC(=O)C1CC2CCCC(C1)C2=O)c1ccccc1 (centres undefined) -5.07%
O=C1OC(/C=C/c2ccccc2)=NC/1=C/c1ccco1 0.891%
COc1ccc(Nc2ncnc3sc(C)cc23)cc1 -4.52%
CCN(CC)c1ccc(NC(=O)c2ccc(=O)[nH]c2)cc1S(=O)(=O)Nc1ccc(OC)cc1 -0.956%
Nc1nonc1-c1nc2ccccc2n1Cc1ccc(F)cc1 3.99%
CN(C(=O)c1cc2c(=O)n3ccccc3nc2s1)C1CCCCC1 2.4%
Cn1cccc1-c1nc2ccccc2n1C 3.82%
COc1ccccc1CCC(=O)OCC(=O)N1CCN(S(=O)(=O)c2ccc(C)cc2C)CC1 -0.0627%
O=C(Nc1cc2ccccc2oc1=O)C1CCCCC1 4.19%
Cc1nc2ccccc2c(=O)n1-c1ccc(F)c(NC(=O)c2cccs2)c1 7.77%
O=C(COC(=O)Cn1[nH]c(=O)c2ccccc2c1=O)Nc1c(Cl)cccc1C(F)(F)F 0.554%
CCCCN1C(N)=NC[C@@H]1Cc1ccccc1 -2.74%
CSc1nsc(NC(=O)Nc2ccccc2)n1 1.6%
CCOc1ccc(S(=O)(=O)NCCSc2ccccc2)cc1 -0.375%
COCc1[nH]nc2c1C(C1C=CCCC1)C(C#N)=C(N)O2 (centres undefined) -7.86%
COc1ccc(CCn2c(=N)c(C(=O)NCC3CCCO3)cc3c(=O)n4cccc(C)c4nc32)cc1OC (centres undefined) 0.0539%
O=C(NCc1cccnc1)c1cc(S(=O)(=O)N2CCOCC2)c(Cl)cc1Cl -0.678%
Cc1cc(C)c(-c2c(O)c3ccccc3n(C)c2=O)c(C)c1 -1.11%
COc1ccc(C(CNC(=O)c2ccc(S(=O)(=O)Nc3ccccc3C)cc2)N2CCOCC2)cc1 (centres undefined) 0.862%
O=C(Nc1ccc(C(=O)N2CCOCC2)cc1)Nc1cccc(C(F)(F)F)c1 -2.36%
O=C(COC(=O)c1ccccn1)NNC(=O)c1ccc([N+](=O)[O-])cc1 4.26%
O=C(NCCc1c[nH]c2ccccc12)C(=O)NCC1CCCO1 (centres undefined) 0.222%
O=C(N1CCOCC1)N1CCOCC1 -2.74%
CSCCC(NC(=O)COc1ccccc1)C(=O)OCCOc1ccc(F)cc1 (centres undefined) 6.76%
COc1ccc(Cc2nnc(SCC(=O)Nc3ccc(C)c(Cl)c3)[nH]c2=O)cc1 -0.239%
C=CCNC(=S)N1CCc2[nH]c3ccccc3c2C1 3.44%
O=C(NC(Cc1ccccc1)C(=O)N1CCCC(C(F)(F)F)C1)c1ccccc1 (centres undefined) -0.899%
Cc1ccc(-c2csc(NC(=O)C3=COCCO3)n2)cc1C 2.13%
COc1ccc2cc(C(=O)C3CCCN(C(=O)c4sc(C)nc4C)C3)ccc2c1 (centres undefined) 0.445%
COc1cc(C(=O)NCC(=O)N2CC=C(c3ccccc3)CC2)cc(OC)c1OC 0.563%
O=S(=O)(c1cccc(Cn2nnc(-c3ccc(F)cc3)n2)c1)N1CCOCC1 5.68%
NC(N)=Nc1nc(-c2ccccc2)c2cc(Cl)ccc2n1 4.42%
COc1cccc(N2CC(NC(=O)c3ccc4ccccc4c3)CC2=O)c1 (centres undefined) -1.06%
Cc1occc1C(=O)N/N=C/c1ccc(-c2cccc([N+](=O)[O-])c2)o1 -1.61%
CCc1cccc(C)c1NC(=O)COC(=O)CNC(=O)c1cccs1 0.115%
COC(=O)c1ccc(NCC(=O)c2ccccc2)cc1 1.3%
CCOc1ccccc1NC(=O)Cn1nnc(C(=O)NCc2cccs2)c1N 1.12%
COc1ccc(C2CC(c3cccs3)=NN2c2ccccc2)cc1 (centres undefined) 2.04%
COc1ccc(NC(=O)CN(C)C(=O)c2cccc(S(=O)(=O)N3CCN(c4ccccc4)CC3)c2)cc1 5.36%
CCC1CCCCN1CCNS(=O)(=O)c1ccc2c(c1)CCN2C(C)=O (centres undefined) -5.25%
Cc1ccc(C)c(OCCC(=O)OCC(=O)c2ccc3c(c2)NC(=O)CO3)c1 0.406%
NC(=O)CSc1nnc(NC(=O)c2ccc3ccccc3c2)s1 5.81%
Cc1cc(C)c2c3c(sc2n1)C(c1ccccc1)C(C#N)=C(N)O3 (centres undefined) 14.9%
Cc1nc2ccccc2c2oc(C(=O)NCC3CCCO3)cc12 (centres undefined) 4.76%
CCC(=O)OCCNc1nc(-c2ccccc2)nc2ccccc12 -0.305%
CCOc1ccc(CCNC(=O)COC(=O)C2CCN(c3ccc(C(F)(F)F)cn3)CC2)cc1OCC 0.153%
COc1ccccc1NS(=O)(=O)c1ccc(C(=O)N2CCN(c3ccccc3O)CC2)cc1 1.18%
CCN(CCCNC(=O)CCn1c(=O)[nH]c2ccsc2c1=O)c1ccccc1 8.57%
c1ccc(C[C@H]2CNCCN2CCC23CC4CC(CC(C4)C2)C3)cc1 3.71%
O=C(c1cn2ccccc2n1)N1CCc2c([nH]c3ccccc23)C1c1ccccn1 (centres undefined) 3.68%
CCOc1ccc(-c2cc(C(=O)N/N=C/c3ccc(O)cc3)c3ccccc3n2)cc1 2.59%
O=C(COC(=O)CNS(=O)(=O)c1ccc(F)c(F)c1F)NC1CCCC1 -1.07%
Cc1sc2ncnc(N3CCC(C(=O)Nc4nc5ccc(Cl)cc5s4)CC3)c2c1C 2.82%
Cc1ccc(-n2nc3cc(Cl)c(NC(=O)c4ccco4)cc3n2)cc1 -2.85%
COc1ccccc1C(=O)NC(=O)COC(=O)c1ccco1 1.31%
CCCCN1C(=O)/C(=C2/Sc3ccc(Cl)cc3N2CC)SC1=S 0.428%
Cc1ccccc1N/N=C/c1ccc(N2CCOCC2)cc1 1.62%
CCC(C)N(C(=O)COC(=O)c1nc(Cl)ccc1Cl)C1CCS(=O)(=O)C1 (centres undefined) 7.73%
CN(CC(=O)NCc1cccnc1)S(=O)(=O)c1cc(Cl)ccc1Cl 4.66%

inhibition, active:
COc1ccc2c(c1)CCNC2Cc1ccc(OC)c(O)c1 (centres undefined) 96.2%
CCN(CC(=O)Nc1cccc(S(=O)(=O)N2CCCCC2)c1)Cc1ccccc1 16.2%
Cn1c(-c2ccc(C(=O)c3ccccc3)s2)nc2ccccc21 21.5%
CCCOc1ccc(Cn2ccnc2)cc1[N+](=O)[O-] 22.9%
COc1ccc(C2CC(c3cccs3)=NN2c2ccc(F)cc2)cc1OC (centres undefined) 53.2%
O=C(Nc1ccc2sc3ccccc3c(=O)c2c1)c1ccccc1Cl 97.7%
N#C/C(=C\c1ccc(N2CCOCC2)o1)C(=O)N1CCOCC1 56.4%
Cc1cc(O)ccc1NC1=CC(=O)CC(C)(C)C1 18.8%
CCCNS(=O)(=O)c1ccc2c(c1)CCCN2C(C)=O 23.9%
CCN1CCc2nc(NC(=O)c3cc(F)c(F)cc3Cl)sc2C1 19.6%
N#CC1=C(N)Oc2cc(O)ccc2C1C1CCCCC1 (centres undefined) 140%
CCCc1nnc(NC(=O)c2cc(OC)cc(OC)c2)s1 162%
COCCNc1nc2nonc2nc1N1CCCC1c1nccs1 (centres undefined) 24.9%
CCn1c(=N)c(S(=O)(=O)c2ccc(F)cc2)cc2c(=O)n3ccccc3nc21 152%
CC(C)(C)c1ccc(C(=O)NCCn2c(N)c(C#N)c3nc4ccccc4nc32)cc1 82.8%
COc1ccc(N=C(C)c2sc3ccccc3c2O)cc1 39.4%
COc1ccc(CCn2c(=N)c(C(=O)NCc3ccco3)cc3c(=O)n4cccc(C)c4nc32)cc1 21.1%
CC(=O)c1ccc(-c2ccc(Cn3c(C)nc4cc(N)c(C)nc43)cc2)cc1 27.1%

— PubChem BioAssay AID2216 (Broad Institute, 2009)
